High-throughput results: PubChem BioAssay, National Center for Advancing Translational Sciences (NCATS)
An excerpt weighted towards active compounds, which were near 1.7% of everything screened.
hERG WT inh = inhibitors of human wildtype KCNH2 potassium channel | Q12809 | U2OS, BacMam KCNH2, thallium flux FluxOr; active compounds read low | activity change, % at 1.84 µM | 0.37% of 340,000 active;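 active means maximum activity change below -70%; inconclusive means maximum activity change between -70% and -50%; inactive means maximum activity change above -50%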
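U2OS cells transduced with wild-type KCNH2 virus are loaded with FluxOr dye for 45 min, and thallium flux is measured in kinetic reads before and after stimulation buffer. Rate constants are normalized to DMSO controls.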
Coupling enz = inhibits coupling enzyme system, counter-screen for aldolase hits; activity change, negative = inhibition, % at 58.2 µM, hits read low; coupling enzyme system counterscreen, AmpLite Red fluorescence; 0.67% of 290,000 active; in the data active means activity change below about -30%
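Counterscreen lacking aldolase: glyceraldehyde-3-phosphate coupling-enzyme reagent preincubated 10 min at RT with compound (at 57.5 uM final), then substrate/coupling system with AmpLite Red added; fluorescence read at 525/598 nm after 20 min RT.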
Giardia killer = Giardia lamblia killing. Giardia lamblia trophozoite viability. activity change, % at 7.66 µM, hits read low. 0.15% of 340,000 active; in the data active means activity change below about -80%; inconclusive means between about -30% and that limit;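 further: parasites exposed to compound for two days anaerobically before the ATP read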
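Luminescent ATP signal served as the viability read-out, measured 15-30 min after adding ATP detection reagent to trophozoites that had been incubated with compounds for 48 hrs at 37 deg C anaerobically at 100 cells/well.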
KCNH2 3.1 inh = KCNH2 3.1 (human) potassium channel inhibition | 0.95% of 340,000 active | AID 720553 | U2OS KCNH2 3.1, thallium flux FluxOr; active compounds read low | activity change, % (tested at about 1.8 µM);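 active means maximum activity change below -70%; inconclusive means maximum activity change from -70% to -50%; inactive means maximum activity change above -50%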;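 further: thallium influx rate constant from kinetic fluorescence after stimulation buffer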
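Steps: virus added to U2OS suspension (4 h, RT, dark); medium with 10% FBS added, cells plated, 37 C overnight; FluxOr/Red40 loading buffer 45 min RT; stimulation buffer, 2 min kinetic read; rate constant normalized.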
USP1 inh = blocks the human USP1/UAF1 deubiquitinase complex; recombinant USP1/UAF1, Ub-Rhodamine cleavage fluorescence; 0.23% of 390,000 active; Potency, µM (highest dose often 57.1 µM), inactives show top-dose activity change, negative = inhibition, actives largely listed as inhibitors; active means well fitted inhibition curve with a large enough effect; inconclusive means small, poorly fitted or top-dose-only effect; inactive means no such curve, though single readings can be large or run the other way; further: potency means the concentration at half of the fitted maximal effect; nearly all actives have a fitted effect of over 60% in size
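In this screen, compounds sit with the deubiquitinase complex (1nM) for 15 min at room temperature before Ub-Rho is added at 150nM final. Fluorescence rise is then followed for 6 reads every 60 seconds.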
* hit, by the source's call; ? = inconclusive; . = no result shown. On the % scale 0 is the no-effect control and ±100 the full control effect.

SMILES	hERG WT inh	Coupling enz	Giardia killer	KCNH2 3.1 inh	USP1 inh
COc1ccccc1NC(=O)CN(C)S(=O)(=O)c1cccc2cccnc12	3.2	.	35.4	-5.4	?
O=C1NNC(c2ccccc2)=N/C1=C\c1ccco1	0.6	-2.7	-18.5	-9.8	-18.5%
CCOC(=O)Nc1ccc(C)cc1NC(=O)OCC	5.3	-2.4	12.0	-1.2	-13.9%
COc1cc(OC)c(OC)cc1CN1CCN(c2ccccc2OC)CC1	-3.4	-2.5	-19.8	-26.0	-7.7%
O=C(Nc1ccc(Cl)cc1F)c1cc(S(=O)(=O)NCc2ccc3c(c2)OCO3)ccc1F	.	.	.	.	7.9%
O=C(CSc1nnc(Cc2cccs2)n1-c1ccccc1)Nc1ccc2c(c1)OCCO2	2.2	6.4	4.3	1.8	-1.2%
COc1cccc(NC(=O)COC(=O)c2c(NC(C)=O)sc(C)c2C)c1	-72.8*	.	8.5	0.7	-15.9%
c1ccc(-c2noc(-c3ccc4ccccc4c3)n2)nc1	8.9	-1.2	-92.5*	-13.6	-1.4%
CS(=O)(=O)N1CCC(n2c(C(F)(F)F)nc3cccnc32)CC1	.	.	.	.	-13.2%
CCCCN(C(=O)c1cccc(S(=O)(=O)N(CC)c2ccccc2)c1)c1c(N)n(CCCC)c(=O)[nH]c1=O	-13.7	.	5.1	19.5	-0.5%
O=C1c2ccccc2C(=O)c2c1ccc(O)c2O	10.3	-0.2	-16.1	2.3	?
O=C(Nc1cccc(F)c1)C1CCCCC1	5.0	.	-26.0	5.6	-27.5%
O=C1NC[C@H](Cc2ccccc2)N(CC2CCN(CC3CCCC3)CC2)C1=O	20.4	.	-26.0	-6.2	2.6%
O=C(Nc1cccc(-c2cccc(F)c2)c1)C1CCN(C2CCC2)CC1	-97.1*	.	-7.5	-91.0*	-10.3%
COc1ccc(NC(=O)CN2CCN(Cc3ccccc3Cl)S2(=O)=O)cc1Cl	.	.	.	.	-17.9%
CCCS(=O)(=O)c1c(S(=O)(=O)CCC)c2c(N)cccn2c1C(=O)c1ccc(F)cc1	3.0	-37.7*	16.9	7.7	-5.6%
CCOc1cccc2sc(N(CCCN(C)C)C(=O)c3ccc(S(=O)(=O)N(C)Cc4ccccc4)cc3)nc12	-74.1*	0.0	-5.1	.	-9.7%
CCC(C)(C)NC(=O)Nc1cc(Cl)ccc1OC	1.3	-4.6	2.2	-80.9*	-19.9%
Cc1cccc(NC(=O)Cn2cc(C(=O)c3ccco3)c3ccccc32)c1C	.	.	.	.	-20.6%
Cc1cc(-c2ccc(C)c(S(=O)(=O)N3CCN(c4ccc([N+](=O)[O-])cc4)CC3)c2)on1	-29.0	.	?	-95.6*	-23.8%
CCc1nc(-c2ccccc2)c2ccccn12	5.1	-43.2*	-7.2	-19.7	3.1%
Cc1ccc2c(c1)/C(=N/N1C(=O)c3ccccc3C1=O)C(=O)N2	-2.7	-2.0	5.2	-155.2*	-12.6%
OCCN(Cc1cccnc1)Cc1ccccn1	-4.1	.	-27.4	-27.5	-15.6%
COC1=C(Nc2ccc(OC)cc2)C(=O)c2ccccc2C1=O	21.2	-33.8*	14.9	26.8	-17.7%
CCCC(=O)Nc1ccc(Nc2ccccc2)cc1	-71.1*	1.8	-19.8	-5.1	-8.0%
SMILES	hERG WT inh	Coupling enz	Giardia killer	KCNH2 3.1 inh	USP1 inh
Cc1ccc([N+](=O)[O-])c(OCCN2CCC(Cc3ccccc3)CC2)c1	-4.2	0.7	-0.4	-93.3*	-17.3%
CCCCOc1ccc(/C=N/NC(=O)c2nnn(-c3nonc3N)c2CN2CCCCCC2)cc1	-0.8	.	4.1	-80.5*	-24.9%
Cc1cccc(C(=O)Nc2nnc(-c3ccc(C(C)(C)C)cc3)s2)c1	-2.8	0.8	-10.7	-89.0*	-0.5%
CC(C)N(C(=O)[C@H]1C[C@H](CC(=O)NCCCn2ccnc2)C(=O)N2CCc3c([nH]c4cc(CCC(=O)N(C)C)ccc34)[C@]12C)C(C)C	-2.9	.	-5.6	34.1	-21.4%
COc1ccc2cc3cc(C(=O)NCCN4CCN(c5ccccc5F)CC4)oc3nc2c1	15.2	-2.4	12.7	-20.3	-23.5%
COc1ccc(NC(=O)CN2CCCCC2)cc1	-3.4	0.5	-11.2	-27.5	-14.8%
Cc1ccc(Nc2nc(Cl)nc(NC3CCCCC3)n2)cc1	0.9	1.0	25.5	-93.1*	2.2%
N=C1C(c2ccccc2)=C(O)CN1c1cccc(S(=O)(=O)N2CCCCC2)c1	-225.3*	3.2	21.0	6.1	-15.0%
COC(=O)[C@@]1(C)[C@H]2C(=O)N(Cc3ccccc3)C(=O)[C@H]2[C@H]2CN=C(SC)N21	-2.9	.	3.0	-0.8	-3.3%
Cc1cccc(C)c1-n1ncc(C(=O)N2CCN(c3ccccn3)CC2)c1C1CCN(C(=O)OC(C)(C)C)CC1	.	.	.	.	-5.3%
CCn1c(C)nnc1SCC(=O)Nc1ccc2c(c1)OCCO2	-26.4	1.0	-13.7	4.2	-14.0%
NC(=O)c1cc(S(=O)(=O)NCc2cccs2)cs1	-12.6	2.2	?	-70.0*	-21.7%
OCCCNC(=S)Nc1ccc2nc(-c3ccccn3)c(-c3ccccn3)nc2c1	-0.4	-33.5*	2.4	5.1	-12.6%
CCCSc1ncc(Cl)c(C(=O)NCc2ccc(C)cc2)n1	.	.	.	.	5.1%
CNC(=O)c1c(NC(=O)c2cc(=O)c3ccccc3o2)sc2c1CCC2	.	.	.	.	-13.7%
CCOc1ccc(CN2CCCC(CNC(=O)c3ccc(F)cc3)C2)cc1CO (configuration not stated)	.	0.5	-13.8	-100.8*	-19.0%
COC(=O)c1sc(N2C(=O)c3oc4ccc(C)cc4c(=O)c3C2c2ccc(O)c(OC)c2)nc1C (configuration not stated)	.	.	.	.	2.5%
COc1ccc(NC(=S)Nc2ccc3nc(C)c(C)nc3c2)cc1	-8.1	-20.9	-0.4	4.5	-20.1%
CCOc1ccccc1C1c2[nH]c3ccccc3c2C[C@H]2C(=O)N(C3CCN(Cc4ccccc4)CC3)CC(=O)N12 (some centres not stated)	-93.8*	-1.0	3.4	-102.5*	?
O=C(CN1CCN(c2ccc(F)cc2)CC1)NCc1ccc(F)cc1	-5.7	3.9	14.5	-7.6	-23.5%
CC1(C)CCC(=O)c2ccccc21	4.3	.	19.0	16.7	5.6%
C=CC(C1=CC(=O)C(OC)=CC1=O)c1ccccc1 (configuration not stated)	.	-52.7*	.	.	.
CCOc1ccc(CN2CCN(Cc3cnc(-c4ccccc4)s3)CC2CCO)cc1 (configuration not stated)	-96.0*	7.8	-3.2	-97.2*	0.9%
